From ChEMBL document CHEMBL3988442, “University of Dundee, Small-Polar-MMV Screening Library” (2021)
Among all 48,000 compounds or so, about 13,000 (27%) showed an effect of 50% or more. Some of the results follow.

system: Wolbachia pipientis; assay: Anti-Wolbachia Cell-Based Screen; assay type: functional; parameters: scale not given: in the data most compounds retested in dose-response had high values; conditions: 5 µM

Compound | Percent Effect [%]
O=C1OCCN1CC(=O)N1C[C@H]2CC[C@@H]1CN(C(=O)c1cccnc1)C2 | -9
CCC(CO)NC(=O)c1cc(COc2ccc(OC)cc2Cl)[nH]n1 (configuration not stated) | -12.2
O=C(O)C(F)(F)F.O=C([C@H]1CCCO1)N1CCCC2(COCCN(c3ccccc3)C2)C1 (some centres not stated) | 121.5
COCC(=O)Nc1ccc([C@@H](O)[C@H]2COCC(=O)N2C)cc1 | -3.081
CN1CCN(C)C2(CCN(Cc3ccc(C4CCCO4)s3)CC2)C1 (configuration not stated) | -8.087
CC(C)(N)C(=O)N1CCCC(c2cncc(Oc3cccnc3)n2)C1 (configuration not stated) | 102.7
COCCCN1CC2(CCC1=O)CCN(Cc1cc(C)no1)CC2 | -12.58
O=C1C[C@H]2[C@H](CCN2C(=O)c2ccno2)N1CC1CC1 | 88.14
Cc1noc(CN(Cc2ccc3c(c2)OCO3)C2CCCC2)n1 | 3.676
Cc1nc(C)c(C(=O)N2CCCc3c(F)cccc32)o1 | -18.15
O=C(O)Cc1cnc(-c2c(Cl)cccc2Cl)s1 | 122.5
CC(C)c1nc(C2CCCN2Cc2ccccc2C#N)no1 (configuration not stated) | 6.567
O=C(O)C(F)(F)F.O=C(O)C(F)(F)F.c1cncc(-c2ccc3c(c2)CCC32CCN(Cc3ccco3)CC2)c1 | 99.06
CCc1nnc(N2CCN(CCc3ccccc3)C(=O)C2)o1 | -17.07
O=C(c1ccc2ncsc2c1)N1CCC(C(=O)O)(n2cccn2)CC1 | -48.02
O=C(NCc1cccs1)[C@H]1CC[C@@H]2[C@@H](CCN2c2ncccn2)O1.O=C(O)C(F)(F)F | 16.99
CCN1C(=O)CC[C@]12CC[C@@H](NC(=O)c1cc(C)on1)CC2 | -41.62
CCc1noc(CN2CCCC2c2noc(C3CC3)n2)n1 (configuration not stated) | 2.482
O=C(NCc1ccco1)N1CCCCC1c1nc(-c2ccncc2)no1 (configuration not stated) | 87.86
Cn1ccc(C(=O)N2C[C@@H]3CCN(c4cnccn4)C[C@@H]3C2)n1.O=C(O)C(F)(F)F | 6.862
CNC(=O)c1ccc(NC2CCN(CC(F)(F)F)C2=O)cc1Cl (configuration not stated) | 5.324
Cc1ccccc1CC(C)(C)NC(=O)COc1cccc(C(N)=O)c1 | 8.164

Compound | Percent Effect [%]
Cc1nc(CC(=O)N2CCCC2c2nc(-c3ccccc3)no2)cs1 (configuration not stated) | -0.9344
CCCn1ncnc1C(C)NC(=O)C1CCN(C(C)C)CC1 (configuration not stated) | -2.448
CCNC(=O)N1CCCCC1CCNS(C)(=O)=O (configuration not stated) | -13.96
CCCC1(CO)CCCN(Cc2ncccn2)C1 (configuration not stated) | -3.233
COCCNS(=O)(=O)c1ccc(Cl)c(C(=O)N(C)Cc2ccsc2)c1 | 14.25
Cn1cnn(CC(=O)NCc2ccccc2F)c1=O | -8.996
COCCCN1CC2(CCCN(c3ncnc4[nH]ccc34)C2)CCC1=O (configuration not stated) | 0.6665
Cc1cc(C)n(CC2CCCN2C(=O)Cc2cn3ccsc3n2)n1 (configuration not stated) | 5.291
O=C(N[C@@H]1CN(C2CCCC2)C[C@@H]2CCCO[C@@H]21)c1cnccn1.O=C(O)C(F)(F)F | -9.219
CCS(=O)(=O)N(C)C1CCN(C(=O)c2ccc(Cl)cc2)CC1 | -4.195
CC(NC(=O)c1cccc[n+]1[O-])c1ccc2c(c1)CCC(=O)N2 (configuration not stated) | -1.39
C[C@@H]1CN(Cc2ccccn2)C[C@]12CCN(Cc1cccnc1)C2=O.O=C(O)C(F)(F)F.O=C(O)C(F)(F)F.O=C(O)C(F)(F)F | 86.67
O=C(CNCCn1cccn1)NCC1(c2ccccc2)CCCC1 | 152.5
Cc1ccoc1C(=O)NC1CCN(C(=O)Nc2ccccn2)CC1 | 143.8
CCn1nc(CC(C)C)cc1C(=O)N1CCC2(CC1)[C@H](O)C[C@@H]2O | -14.19
Cc1cc(NC(=O)CCN2CCn3c(nnc3C3CC3)C2)no1 | -0.2298
Cc1[nH]c2c(F)cccc2c1CC(=O)NCCCc1csc(N)n1 | -2.894
CC(=O)N1N=C(c2ccco2)OC1C(=O)NCC(C)C (configuration not stated) | 108.9
O=C(NC1COC2(CCN(Cc3cccs3)CC2)C1)c1ccccn1.O=C(O)C(F)(F)F (configuration not stated) | -12.32
COCCNC(=O)Cn1ccc2sc(C)cc2c1=O | 165.3
CN(Cc1ccc2nsnc2c1)CC1(O)CNCCOC1 (configuration not stated) | -20.02
COCCNC(=O)[C@H]1C[C@@H]2CCN(Cc3nccs3)C[C@H]2O1.O=C(O)C(F)(F)F | 2.995

Compound | Percent Effect [%]
Cc1cc(C)n(CCC2CC(=O)Nc3cc(O)c(C)cc32)n1 (configuration not stated) | -2.617
CN1[C@H]2CC[C@@H]1CN(C(=O)CCc1csc(N)n1)CC2 | 2.348
Cc1cccc(CN2CCc3c(nc(N4CCCCC4C)[nH]c3=O)C2)n1 (configuration not stated) | -2.625
CCN(CC)C(=O)CN(C)Cc1nc2c(cnn2C)c(=O)[nH]1 | 2.851
Cc1nc(CCN)cc(N2CCC(O)(c3ccccc3)C2)n1 (configuration not stated) | -17.84
COc1ccc(C(=O)Nc2c(C)nn(C(C)C)c2C)cc1 | 14.16
CN(Cc1ccsc1)C(=O)c1ccc(S(=O)(=O)NC(C)(C)C)cc1 | 98.59
Cc1ccc(OCCCNC(=O)NC(C)c2nncn2C)cc1 (configuration not stated) | 6.672
O=C(NCc1ccc(CN2CCCC2)cc1)NCc1ccon1 | -9.348
Cc1nn(CC(=O)N2CCN(c3ccccc3F)CC2)c(C)c1Cl | 4.996
COc1ccc(-n2ccc(C(=O)NCCN3CCCC(C)C3)n2)cc1 (configuration not stated) | 109.8
C=C(C)CNc1ccc(C(=O)N(CC)Cc2nccn2C)cn1 | -22.79
Cc1ccc2cccc(S(=O)(=O)N(C)CC3CCN(C)CC3)c2n1 | 117.6
CCCC1(CNCc2ncc[nH]2)CCC1 | -4.212
CCc1noc(CN2CCN(c3nccs3)CC2)n1 | 91.95
CCc1nc(CC(=O)N2CCn3c(nnc3C(C)C)C2)cs1 | 3.887
CC1COCCN1C(=O)c1cnccn1 (configuration not stated) | 93.18
COCCN1CCN(Cc2ccc(F)c(C)c2)[C@H]2CS(=O)(=O)C[C@H]21 | -0.5112
O=C(O)C(F)(F)F.O=C(O)C(F)(F)F.c1ccc(CN2CCC3(CC2)CC(Oc2cccnc2)C3)nc1 | -13.53
O=C(Cc1csc(N2CCNC2=O)n1)NCC1(c2ccccc2)CC1 | 8.123
CC[C@H]1N(Cc2ccco2)CCC[C@]12CCC(=O)N2C | 102.2
Fc1cccc(-c2nc(CN3CCOC(Cn4cncn4)C3)co2)c1 (configuration not stated) | -2.254

Compound | Percent Effect [%]
CCN(CC)S(=O)(=O)N1C[C@@H](c2ccccc2)[C@H]2[C@H]1CCCCCN2C | 163.4
COC(=O)c1cccc(C(=O)N2CCCC(n3cncn3)C2)c1 (configuration not stated) | 108.5
CCOCC(=O)N1Cc2cnc(-c3ccccc3)nc2C1 | 12.32
CC1CCN(C(=O)CN(Cc2ccco2)C2CC2)CC1 | 16.65
COc1ncnc2c1CCN(C(=O)NCc1cccc(F)c1)CC2 | -12.16
Cn1ncnc1NCc1ccc(Br)cc1 | 79.22
CCN1CC2(CCN(CC3CCCO3)CC2)OC1=O (configuration not stated) | -23.86
CCn1cnnc1C1CCN(C(=O)c2cnn(C(C)(C)C)c2)CC1 | 107
COc1ccccc1C(=O)N(C)Cc1ncc(C)c(OC)c1C | -3.019
Cc1ccc(NC(=O)N2C[C@H]3CC[C@@H]2CN(Cc2cscn2)C3)cc1 | 4.002
O=C(O)C(F)(F)F.O=C1N(CC2CC2)CCC12CCN(CC1CC1)CC2 | 11.64
CCCN1CCCC2(CCN(Cc3cncn3C3CCCCC3)C2)C1=O (configuration not stated) | -18.59
CC(C)(C)NC(=O)c1cnc2n1CCCC2 | -4.757
CCc1nccn1C1CCCN(C(=O)c2ccn(-c3ccccc3)n2)C1 (configuration not stated) | -25.66
CCCN(C(=O)c1ccccn1)c1nc2c(s1)CCc1c-2cnn1C | -6.785
O=C(C1CC1)N1CCC2(COCc3cnc(NCc4ccco4)nc32)C1 (configuration not stated) | 107.6
Cn1cc(C(=O)N2CCCN(c3cccnn3)CC2)c2ccccc21 | -6.467
CCc1nc(CN(C)C(=O)NCc2cccc(NC(C)=O)c2)cs1 | -8.024
O=S(=O)(Cc1ccccc1)NCCNc1ccc(-n2cccc2)nn1 | 11.81
COc1ccc(NC(=O)NCC(C)N2CCc3ccccc32)cc1 (configuration not stated) | 6.782
CC[C@H](CO)NC(=O)c1coc(COc2cccc(F)c2F)n1 | -21.32
CN(C)CC(=O)N1CCc2sc(C(=O)N3CCN(C)CC3)cc21 | 110.2

Compound | Percent Effect [%]
Cc1ccc(N2CC[C@H]3C[C@H](C(=O)NCc4ccco4)O[C@@H]3C2)cc1.O=C(O)C(F)(F)F | 96.02
CCOC(=O)C1CN(S(C)(=O)=O)Cc2ncn(CC)c21 (configuration not stated) | 9.527
Cc1cccc(C2CCCCCN2Cc2cn(C)nc2C)c1 (configuration not stated) | 99.27
FC(F)(F)Cc1noc(CN2CCCC2c2noc(C3CC3)n2)n1 (configuration not stated) | 0.1706
Cc1ccc(C(=O)N2CCO[C@H]3[C@H](OCCN(C)C)CC[C@@H]32)o1.O=C(O)C(F)(F)F | 8.027
O=C(c1cccnc1N1CCCC1)N1CCOC(c2ccccc2)C1 (configuration not stated) | 5.885
Cc1cc(C)n(CC2CCCN2CCCS(=O)(=O)N(C)C)n1 (configuration not stated) | -14.18
CCOCc1nc2c(c(N(C)Cc3ccsc3)n1)CCNCC2 | -15.95
CCC(C)CS(=O)(=O)NC(=O)C1CCC1 (configuration not stated) | 4.874
O=C(CN1CCCC1Cn1cccn1)NCCOc1cccc(F)c1 (configuration not stated) | 99.45
CN(C)c1cc2c(nn1)CCN(C(=O)C1Cc3ccccc3S1)C2 (configuration not stated) | -0.2262
O=C(O)C(F)(F)F.O=C(c1ccccc1F)N1C[C@@H]2COC[C@]2(COCc2cccnc2)C1 | 3.343
CC(C)N(C)C(=O)c1ccc(Cl)c(NC(=O)CCN2C(=O)CCC2=O)c1 | -4.274
CC(C)(C)OC(=O)NCC1CCN(C(=O)c2ccc(F)cc2F)C1 (configuration not stated) | 18.58
Cc1cc(CN(C2CC2)C(C)C(C)C)no1 (configuration not stated) | 5.492
CN(CC(=O)N1CCCC1)Cc1nc2c(cnn2C)c(=O)[nH]1 | 28.73
CCc1nnc(CNc2ccc(CC(=O)N3CCSCC3)cc2)o1 | 7.337
Cn1cc(N2C(=O)CC[C@@H]3[C@H]2CCN3Cc2cccc(C#N)c2)cn1.O=C(O)C(F)(F)F.O=C(O)C(F)(F)F | 96.87
COc1ccc(C)cc1-n1c(COC(C)C)n[nH]c1=O | 0.04984
